# TIM10 inh – growth inhibitors of TIM10 yeast strain; S. cerevisiae TIM10 strain growth, BacTiter-Glo luminescence, 24 h; inhibition, % at 10 µM; actives 1.4% (n = 330,000);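 active = inhibition of 40% or more at the single tested concentration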;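 note: wild-type TIM10 isogenic control strain grown at permissive 25 °C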
# SKKanGAS inh – blocks kanamycin growth of S. pyogenes SKKanGAS strain; AID 1662; actives 1.3% (n = 300,000); inhibition, % at 7.5 µM; BacTiter-Glo, 6 h;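 active = mean replicate score, as percent of positive control median, at least 50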;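 note: strain carries kanamycin resistance gene driven by streptokinase promoter and grows in 40 µg/ml kanamycin; loss of luminescence reflects streptokinase promoter inhibition or plain growth inhibition; 0% = median of DMSO wells and 100% = positive control at its reference dose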
# ATG4B inhibitor – ATG4B (human) cysteine protease inhibition. ATG4B cleavage of LC3-PLA2, NBD-HPC fluorescence, 1 h. AID 504462. inhibition, % at 8.33 µM. actives 0.51% (n = 340,000). Q9Y4P1; in the data active = inhibition above about 40%
# Target sequence (Q9Y4P1 whole entry, looked up): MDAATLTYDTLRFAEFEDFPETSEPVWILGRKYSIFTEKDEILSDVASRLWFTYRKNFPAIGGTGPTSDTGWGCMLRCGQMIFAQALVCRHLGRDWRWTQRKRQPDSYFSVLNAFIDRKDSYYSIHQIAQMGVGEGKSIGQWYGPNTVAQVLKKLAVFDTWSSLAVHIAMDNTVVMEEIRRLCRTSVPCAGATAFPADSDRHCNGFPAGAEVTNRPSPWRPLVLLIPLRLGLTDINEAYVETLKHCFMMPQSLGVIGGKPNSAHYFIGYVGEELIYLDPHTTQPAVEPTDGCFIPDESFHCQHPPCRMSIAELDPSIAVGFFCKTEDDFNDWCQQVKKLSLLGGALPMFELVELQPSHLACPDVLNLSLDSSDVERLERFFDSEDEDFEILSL
# tim10-1 inh – growth inhibitors of tim10-1 mutant yeast | S. cerevisiae tim10-1 ts strain growth, BacTiter-Glo, 24 h | inhibition, % at 20 µM | actives 2.2% (n = 330,000) | AID 463190;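 active = inhibition of at least 40%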;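 note: mutant grown at 25 °C; 0% = DMSO wells with yeast and 100% = wells holding no yeast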
# PfHsp90 yeast 2 – reduces growth (ATP signal) of yeast expressing P. falciparum Hsp90. S. cerevisiae expressing PfHsp90, BacTiter-Glo ATP, 48 h; yeast lacking PDR1 and PDR3 efflux regulators. inhibition, % at 9.4 µM. actives 0.32% (n = 310,000). AID 504621;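 active = every replicate shows inhibition above about 80%, whatever the replicate mean, limit read from the data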;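 note: 0% = DMSO neutral controls and 100% = 20 µM radicicol positive controls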
# tim23-1 inh – tim23-1 yeast growth inhibition; actives 1.3% (n = 330,000); S. cerevisiae tim23-1 growth, BacTiter-Glo luminescence, 24 h; inhibition, % at 20 µM;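 active = growth inhibition of the mutant yeast at or above 50%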;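 note: temperature-sensitive mutant grown at 25 °C; plate controls were DMSO-treated mutant yeast for no effect and medium wells lacking yeast for full effect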
# tim10-1 confirm – confirmation of tim10-1 mutant yeast growth inhibitors | shares compounds with tim10-1 inh | S. cerevisiae tim10-1 ts strain growth, BacTiter-Glo, 24 h | inhibition, % at 20 µM | actives 56% (n = 7,400) | AID 463213;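 active = inhibition of yeast growth at or above a set limit in either of two repeat tests at 20 µM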;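 note: tim10-1 mutant grown at permissive 25 °C to find synthetic lethal compounds; 0% = DMSO yeast wells and 100% = medium wells without yeast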
# tim10 confirm – confirmation of TIM10 yeast growth inhibitors; inhibition, % at 10 µM; AID 463215; actives 63% (n = 4,600); S. cerevisiae tim10 strain growth, BacTiter-Glo luminescence, 24 h; shares compounds with TIM10 inh;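 active = inhibition of yeast growth at or above a set limit in either of two replicates at 10 µM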;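 note: this counterscreen used the strain with wild-type TIM10; 0% = yeast with DMSO and 100% = medium wells lacking yeast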
# tim23-1 conf – tim23-1 yeast growth inhibition, confirmed | shares compounds with tim23-1 inh | S. cerevisiae tim23-1 growth, BacTiter-Glo luminescence, 24 h | inhibition, % at 20 µM | actives 83% (n = 4,400) | AID 463218;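 active = inhibition above about 39% in either of two replicate wells at 20 µM, limit read from the data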;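 note: temperature-sensitive tim23-1 mutant grown at 25 °C; 0% = DMSO wells with yeast and 100% = medium wells without yeast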
# An asterisk follows results filed as active; · = no result given. An excerpt weighted towards active compounds, which were near 4.7% of everything screened.
SMILES,TIM10 inh,SKKanGAS inh,ATG4B inhibitor,tim10-1 inh,PfHsp90 yeast 2,tim23-1 inh,tim10-1 confirm,tim10 confirm,tim23-1 conf
COCCC(=O)N1CCc2ccc(NC(=O)c3ccc(C(F)(F)F)cc3)cc2C1,0,1,1,16,-2,21,·,·,·
CCOC(=O)N1C(=O)C2(CCCCC2)N(c2ccccc2Cl)C1=S,57*,2,17,60*,-22,78*,52*,-2,68*
Cc1ccc(C(=O)NC(C#N)=C(Cl)Cl)cc1,45*,-3,-3,51*,·,69*,41*,30,62*
CCN(CC)S(=O)(=O)c1ccc(N/N=C/c2cc(OC)c(OC)cc2OC)nc1,-29,0,3,-16,-18,-40,·,·,·
C/C(=N\OC(=O)Nc1ccc(Cl)cc1)c1ccc(F)c(F)c1,14,7,-9,51*,-15,57*,54*,·,59*
CNC(C)C#Cc1ccc2c(=O)c3ccccc3oc2c1 (stereo not given),26,7,-3,54*,-5,58*,42*,·,53*
CCC1CSC(Nc2ccc(C(=O)/C=C/c3ccc(Br)cc3)cc2)=N1 (stereo not given),50*,-5,-6,45*,-2,54*,51*,48*,55*
Cc1ccc(Nc2nc(=O)c3cccnc3s2)c(Br)c1,31,2,-10,47*,17,51*,36*,·,50*
CCNC(=O)NC(=O)C(C)OC(=O)C(C)(C)Oc1ccc(Cl)cc1 (stereo not given),9,-7,-1,24,12,7,·,·,·
O=C(NC(=S)NCCc1ccccc1)c1ccco1,48*,3,5,42*,-7,56*,26,-15,48*
N#Cc1c(-c2ccc(F)cc2)cc(-c2cccnc2)nc1N,-21,-4,-7,15,4,-17,·,·,·
N/C(=N\OC(=O)c1cccc2ccccc12)c1ccc(Br)cc1,69*,-4,-6,67*,16,63*,61*,69*,68*
CCS(=O)(=O)N1Cc2ccccc2CC1C(=O)Nc1ncc(C)s1 (stereo not given),4,-4,-5,10,-3,11,·,·,·
CN1C(=O)/C(=C/c2cc(N=Nc3ccccc3)ccc2O)SC1=S,36,34,13,51*,29,55*,41*,·,65*
NNc1nc(-c2ccccc2)cc(-c2ccccc2O)n1,48*,28,-8,44*,25,55*,47*,42*,59*
Cn1c(=O)c2nc(SCCO)n(C)c2n(C)c1=O,·,·,-2,·,·,·,·,·,·
O=C1CC(=Nc2ccccc2)NN1c1ccccc1,49*,18,-9,55*,·,59*,45*,44*,76*
COc1cc(NC(=O)CSc2nccc(C)n2)c(C(=O)O)cc1OC,6,-8,-6,12,33,3,·,·,·
Cc1cccc(NC(=O)C2CCN(S(=O)(=O)c3cccc4nsnc34)CC2)n1,8,7,-16,22,7,20,·,·,·
CCOC(=O)Cc1csc(NC(=S)NC(=O)CC(C)C)n1,42*,-10,-12,50*,-29,55*,47*,39*,56*
Brc1ccc2c(c1)OCCOCCOc1cc(Br)ccc1OCCOCCOCCO2,35,1,-2,57*,10,62*,62*,·,72*
CCN1/C(=C/C=C/c2oc3ccc4ccccc4c3[n+]2CC)Oc2ccc3ccccc3c21,62*,·,91*,54*,·,69*,56*,68*,64*
S=C1NCCc2ccc(Cl)cc2C1c1ccccc1Cl (stereo not given),47*,0,-4,44*,-10,59*,21,4,37
COc1cccc(CN(C)C(=O)c2cc(COc3ccc(-n4cncn4)cc3)on2)c1,20,-12,-17,41*,7,51*,30*,·,34
N/C(Cc1ccccc1)=N\OC(=O)c1cccc2ccccc12,85*,4,5,77*,-8,68*,57*,91*,50*
SMILES,TIM10 inh,SKKanGAS inh,ATG4B inhibitor,tim10-1 inh,PfHsp90 yeast 2,tim23-1 inh,tim10-1 confirm,tim10 confirm,tim23-1 conf
O=C(N/N=C/c1ccccn1)c1ccc(NC(=O)c2ccccc2Cl)cc1,-6,0,-12,-84,0,-29,·,·,·
CC(OC(=O)c1n[nH]c2ccccc12)C(=O)Nc1ccccc1[N+](=O)[O-] (stereo not given),3,·,5,1,·,34,·,·,·
O=C1C=CC(=O)N1Cc1ccncc1,·,·,-1,·,2,·,·,·,·
CCOC(=O)c1sc(=NC(=O)c2ccc(S(=O)(=O)N(C)c3ccccc3)cc2)n(C)c1C,-6,-23,5,6,-2,5,·,·,·
CCC1CCc2sc(C(=O)N3CCN(c4ccccn4)CC3)cc2C1 (stereo not given),31,6,11,46*,8,56*,34*,·,56*
Cc1ccc(CSc2nc3c(c(N(C)C)n2)CCCC3)cc1,22,16,1,39,6,-10,·,·,·
c1csc(-c2csc3nc(CN4CCOCC4)nc(NCc4ccc5c(c4)OCO5)c23)c1,47*,57*,-18,46*,-2,54*,38*,38*,51*
O=C(CSc1nnnn1C1CC1)Nc1cccc(S(=O)(=O)N2CCCC2)c1,2,·,-4,11,·,6,·,·,·
CC1CCC2(CC1)NC(=O)N(CC(=O)NC(C)c1ccc(F)c(F)c1)C2=O (stereo not given),-4,·,3,-3,2,-5,·,·,·
N#Cc1ccc(NCCc2ccccn2)c([N+](=O)[O-])c1,-7,11,-12,-23,-6,-11,·,·,·
O=C(O)CSc1ncnc2sc(-c3ccccc3)cc12,-3,4,7,1,·,5,·,·,·
O/N=C/c1cn(-c2ccccc2)nc1-c1ccc2c(c1)OCCO2,40,-11,-17,16,-16,-34,·,-3,·
N#CC(C#N)=c1ccc2c(c1)N1C3=C(CCCC3)CC3CCCCC31N=2 (stereo not given),33,12,0,44*,·,51*,24,·,23
CC1CCCCC1NC(=O)/C(C#N)=C/c1ccc2c(c1)OCCO2 (stereo not given),55*,2,4,50*,·,63*,53*,5,62*

# High-throughput results (PubChem)
